# Results from PubChem BioAssay AID463173 (ICCB-Longwood Screening Facility, Harvard Medical School, 2010).
# Hit rate of the full screen: of about 52,000 compounds, about 4,300 (8.3%) were called active. Rule as the data show it: active = survival mostly below about 52% (no sharp cut-off); inactive = mostly above about 56%. Only a selection was taken, and actives are over-represented in it overall.
# System: DeltatarO mutant
# Assay: growth inhibition of S. aureus wild type versus tarO mutant, primary screen, teichoic acid synthesis inhibitors, RN4220, OD600 (AID 463173)
# Conditions: OD600, 18 h, stronger effect = lower value, screened at 18.75 µg/mL (by protocol)
row,SMILES,survival
1,O=C(Cn1c(=O)c2ccccc2n(CC(=O)Nc2ccc(F)cc2F)c1=O)NCCc1ccccc1,81% (inactive)
2,CC1CCN(C(=O)CSc2c3c(nc4cc(Cl)ccc24)CCCC3)CC1,5% (active)
3,C/C(=N\NC(N)N)C1CCCCCCCCCCC1,0% (active)
4,Cc1ccc(CNC(=O)Cn2c(=O)ccc3cc(S(=O)(=O)N4CCCC4)ccc32)cc1,92% (inactive)
5,O=C(C1CCN(S(=O)(=O)c2ccc(Br)s2)CC1)N1CCN(c2cccc(Cl)c2)CC1,76% (inactive)
6,COc1ccc(-n2cc(C(=O)NCCc3cc(OC)ccc3OC)c3ccccc3c2=O)cc1,55% (active)
7,CC1CCCCN1CC(=O)N1CCCc2c1c(=O)oc1ccc(OCc3ccccc3)cc21 (stereo unspecified),77% (inactive)
8,Cc1ccc(CNC(=O)CSCc2nc(-c3cccc(C)c3)oc2C)cc1,-5% (active)
9,CCc1ccc2oc(C(=O)Nc3cc(C)ccc3C)cc(=O)c2c1,52% (inactive)
10,CN(C(=O)c1nn(C)c2c1COc1ccccc1-2)c1cccc(C(F)(F)F)c1,81% (inactive)
11,Cc1ccc(CNS(=O)(=O)c2cc3[nH]c(=O)c(=O)[nH]c3cc2C)cc1,47% (active)
12,O=C(NCc1ccccc1)c1ccc2c(c1)CCN2S(=O)(=O)c1ccccc1,36% (active)
13,Cc1ccc(CNc2nc(-c3ccco3)nn2C(=O)c2ccccc2[N+](=O)[O-])cc1,111% (inactive)
14,CCOC(=O)c1c(NC(=O)/C=C/c2ccc(OCC)cc2)sc2c1CCC2,145% (inactive)
15,Cc1nn(-c2ccc(N3CCCCC3)nn2)c(C)c1CCC(=O)NCc1ccc(Cl)cc1,79% (inactive)
16,CCOc1ccc(CCNC(=O)CCCn2c(=O)c3cccn3c3ccccc32)cc1,72% (inactive)
17,Cc1cc(C)cc(NC(=O)C2CCC(CNS(=O)(=O)c3ccc4c(c3)C(C)(C)C(=O)N4C)CC2)c1 (stereo unspecified),102% (inactive)
18,Cc1ccc(S(=O)(=O)c2cnc(SC(C)C(=O)Nc3ccccc3)[nH]c2=O)cc1 (stereo unspecified),71% (inactive)
19,COc1ccccc1C(=O)Nc1ccc(-c2cc(C(F)(F)F)nn2-c2ccccc2)cc1,45% (inactive)
20,CCc1c(C)nc2nncn2c1NCc1ccc(OC)cc1,85% (inactive)
21,COc1cccc(N2CC(NC(=O)CCCc3ccccc3)CC2=O)c1 (stereo unspecified),69% (inactive)
22,O=C(CSc1nc2c([nH]c3ccccc32)c(=O)n1-c1cccc(Cl)c1)N1CCc2ccccc21,73% (inactive)
23,O=C(C1CCC1)N1CCc2cc(S(=O)(=O)NCc3ccc(F)cc3)ccc21,93% (inactive)

row,SMILES,survival
1,CC(NC(=O)c1cccc(NC(=O)c2nsc3ccccc23)c1)c1ccccc1 (stereo unspecified),115% (inactive)
2,CS(=O)(=O)c1ncc(Cl)c(C(=O)N2CCN(c3cccc(Cl)c3)CC2)n1,17% (active)
3,CCN(CC)C(=O)CSc1nc(-c2ccc(C)cc2)nc2c1Cc1c(CO)cnc(C)c1O2,39% (active)
4,O=C(Nc1ccc(OC(F)(F)F)cc1)C1CCN(S(=O)(=O)c2ccc3[nH]c(=O)ccc3c2)CC1,92% (inactive)
5,Cc1ccc(Sc2c(C)nn(C(=O)COc3ccccc3Br)c2C)cc1,88% (inactive)
6,O=C(CSc1cn(CCNC(=O)c2cccc(C(F)(F)F)c2)c2ccccc12)Nc1ccc2c(c1)OCCO2,87% (inactive)
7,Cc1ccc(S(=O)(=O)N(CC(=O)Nc2ccc(Cl)cc2Cl)c2ccccc2C)cc1,106% (inactive)
8,O=C(CC1N=C2c3ccccc3N=C(SCc3ccc(F)cc3)N2C1=O)NC1CCCCC1 (stereo unspecified),124% (inactive)
9,O=C(NC1CC(=O)N(c2ccccc2)C1)c1ccc(S(=O)(=O)N2CCCC2)cc1 (stereo unspecified),128% (inactive)
10,COc1ccc2oc(=O)cc(CN3CCN(c4ccccc4OC)CC3)c2c1,77% (inactive)
11,CCN(CC)CCn1c(=N)n(CC(O)COc2ccccc2C)c2ccccc21 (stereo unspecified),80% (inactive)
12,COc1ccccc1/C=C/c1nc(C#N)c(NC(C)c2ccccc2)o1 (stereo unspecified),70% (inactive)
13,O=C(CN1C(=O)COc2ccc(S(=O)(=O)N3CCOCC3)cc21)N1CCN(c2ccc(F)cc2)CC1,99% (inactive)
14,CCOC(=O)c1ccc(NC(=O)c2cc(=O)c3cc(CC)ccc3o2)cc1,62% (inactive)
15,O=C(Nc1cccc(F)c1)c1ccc(-c2ccccc2)s1,82% (inactive)
16,COC(=O)c1cc2occc2n1Cc1cccc(C)c1,-6% (active)
17,CSc1ccc(CCNC(=O)Cn2nc(C)n3c(cc4sccc43)c2=O)cc1,88% (inactive)
18,Cc1cccc(-n2c3c(cc(-c4nc(-c5ccc(Cl)cc5)cs4)c2=O)C(=O)CC(C)(C)C3)c1,62% (active)
19,CCCN(C(=O)c1cc2c(=O)[nH]c3ccc(C)cc3c2s1)c1ccc(CC)cc1,64% (inactive)
20,Cc1cccc(CN2C(=O)c3ccccc3S(=O)(=O)c3ccc(C(=O)N4CCN(c5cc(C)ccc5C)CC4)cc32)c1,74% (inactive)
21,COc1ccccc1CNC(=O)Cn1ncc2c(=O)oc3ccc(C)cc3c21,78% (inactive)
22,CCOC(=O)c1cc(-c2ccccc2)n(CC(=O)NC(C)c2ccccc2)c1C (stereo unspecified),91% (inactive)
23,O=C(O)c1cc2ccccc2[nH]c1=O,107% (inactive)

row,SMILES,survival
1,COc1ccc(-c2noc(CCC(=O)Nc3cccc(C)c3C)n2)cc1OC,69% (inactive)
2,COc1ccc(NC(=O)c2noc3c2CCCC3)cc1Cl,83% (inactive)
3,CC1CCN(S(=O)(=O)c2ccc3c(c2)N(CC(=O)O)C(=O)CO3)CC1,94% (inactive)
4,Cc1ccc(S(=O)(=O)NCC(c2ccc(N(C)C)cc2)N2CCc3ccccc32)cc1C (stereo unspecified),131% (inactive)
5,COc1cccc(CCNC(=O)c2c(O)nc3ccccn3c2=O)c1,48% (active)
6,CCCn1cc(S(=O)(=O)c2ccc(C)c(C)c2)c(=O)c2cc(F)c(N3CCC(C)CC3)cc21,67% (inactive)
7,COc1ccc(F)cc1NC(=O)C1CCN(c2nc(-c3ccc(OC)c(OC)c3)no2)CC1,48% (inactive)
8,COc1cc(/C=C/c2nc(C#N)c(NCCc3ccccc3)o2)cc(OC)c1OC,49% (inactive)
9,CCc1ccccc1NC(=O)CN1C(=O)C2CCCN2c2ccc(S(=O)(=O)N(CC)CC)cc21 (stereo unspecified),72% (inactive)
10,Cc1ccc(C)c(Nc2nn3c(=O)c4ccc(C(=O)NCc5cccs5)cc4nc3s2)c1,65% (inactive)
11,COc1ccc(N2CCN(C(=O)CSc3nnc4c(C)cc5cc6c(cc5n34)OCCO6)CC2)cc1,86% (inactive)
12,Cc1ccc(-n2c(SCC(=O)N3CCC(C)CC3)nc3c([nH]c4ccccc43)c2=O)cc1,-5% (active)
13,CCOC(=O)c1c(NC(=O)COc2c(C)cc(Cl)cc2Cl)sc2c1CCCC2,53% (inactive)
14,CCOc1ccccc1CN(CCc1ccc2c(c1)OCO2)Cc1ccccn1,77% (inactive)
15,COc1ccccc1CNC(=O)c1cc2c(s1)-c1ccccc1OC2,61% (inactive)
16,COc1ccccc1C(=O)NCCn1cc(SCc2ccccc2Cl)c2ccccc21,34% (active)
17,Cc1ccc(C)c(S(=O)(=O)c2nnn3c2nc(Nc2ccc(C)c(C)c2)c2sccc23)c1,77% (inactive)
18,CCOc1ccc2c(c1)c(=O)c(S(=O)(=O)c1ccc(C)cc1)cn2Cc1ccccc1Cl,82% (inactive)
19,COc1ccccc1N1CCN(c2ncnc3c2cnn3-c2cc(Cl)ccc2C)CC1,124% (inactive)
20,CCc1ccc(-n2nc(C)c3c(C(=O)Nc4cccc(C(F)(F)F)c4)cc(C)nc32)cc1,20% (active)
21,COC(=O)c1ccc(C2c3c(oc4ccccc4c3=O)C(=O)N2c2nc(C)c(C(=O)OC)s2)cc1 (stereo unspecified),71% (inactive)
22,O=S(=O)(c1ccc(Cl)cc1)N1CCC(c2ccncc2)CC1,73% (inactive)
23,N#C/C(=C\c1ccc[nH]1)C(=O)N1CCc2ccccc2C1,72% (inactive)

row,SMILES,survival
1,CCOc1cc(CNC(=O)c2ccc3nc(C(C)C)oc3c2)cc(OCC)c1OCC,47% (active)
2,Cc1ccccc1NC(=O)Cn1c(=O)n(CCC(=O)NCc2ccc3c(c2)OCO3)c(=O)c2sccc21,150% (inactive)
3,O=C(CSc1nc2c([nH]c3ccccc32)c(=O)n1-c1ccccc1)N1CCCCC1,73% (inactive)
4,COc1ccc2c(c1)Cc1sc(NC(=O)c3ccccc3C)nc1-2,102% (inactive)
5,CCc1cc(C(=O)N2CCN(c3ccccc3)CC2)no1,48% (inactive)
6,N#CSc1ccc(NCCO)cc1C(F)(F)F,95% (inactive)
7,COc1cccc(C(=O)NCC(c2ccc(N(C)C)cc2)N2CCCC2)c1OC (stereo unspecified),94% (inactive)
8,CC1=C(c2ccc(C)cc2)S(=O)(=O)N(Cc2ccc(C(=O)NCc3ccccc3F)cc2)C1=O,80% (inactive)
9,COc1ccc(C(=O)Nc2nccs2)cc1OC,79% (inactive)
10,Cc1cc(N2CCN(C)CC2)nc2ccc(NC(=O)Nc3ccccc3)cc12,65% (inactive)
11,CC(C)NC(=O)CCSc1nc(-c2ccc3c(c2)OCO3)cc(C(F)(F)F)n1,57% (inactive)
12,COCCN1C(=O)c2oc3cc(C)cc(C)c3c(=O)c2C1c1cccc(O)c1 (stereo unspecified),71% (inactive)
13,O=C(c1cccs1)c1cn(CCOc2ccccc2F)c2ccccc12,104% (inactive)
14,Cc1ccc(C(=O)Nc2ccc3oc(-c4cccnc4)nc3c2)c(Cl)c1,88% (inactive)
15,COc1ccc(CCNC(=O)c2ccc3c(c2)OCO3)cc1,110% (inactive)
16,CCOC(=O)c1ccc(NC(=O)c2ccc3c(c2)CCN3S(=O)(=O)c2ccc(Cl)cc2)cc1,64% (inactive)
17,CC1CCCN(S(=O)(=O)c2ccc(NC(=O)CSc3nc4ccccc4o3)cc2)C1 (stereo unspecified),58% (inactive)
18,Cc1c(Cl)cccc1N1CC(c2nc3ccccc3n2Cc2ccccc2F)CC1=O (stereo unspecified),41% (inactive)
19,O=C(CCc1ccccc1)N/N=C/c1ccco1,104% (inactive)
20,COc1cc(NC(=O)CSc2ccc(-c3sc(-c4ccccc4)nc3C)nn2)cc(OC)c1,19% (active)
21,CC(C)(C)C(=O)Nc1c(C(=O)N2CCN(c3ccc(F)cc3)CC2)oc2ccccc12,80% (inactive)
22,O=c1c2sc3ccccc3c2n(Cc2cccc(Cl)c2)c(=O)n1Cc1ccc(F)cc1,68% (active)
